The whole screen tested about 420,000 compounds, of which about 50,000 (12%) were called active. Roughly 26% stayed inconclusive and do not appear here. This is one part of a sample in which actives are shown more often than they occur. Values without a mark were called inactive. Calls come from the whole dose curve; as a rule, active = well fitted inhibition curve with a large enough effect; inconclusive = small, poorly fitted or top-dose-only effect; inactive = flat fitted curve, though single readings scatter.
test: qHTS for Inhibitors of human tyrosyl-DNA phosphodiesterase 1 (TDP1): qHTS in cells in presence of CPT; settings: chicken DT40 Tdp1-/-;hTDP1 cells + 20 nM CPT, ATP luminescence, 48 h; series mostly up to 46.2 µM; activity change, negative = growth inhibition: at the top concentration; note: nearly all actives have a fitted effect of over 55% in size
In short: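 Cell growth measured by CellTiter-Glo luminescence after a minimum 48 h, 37 C compound exposure with 20 nM CPT in Tdp1-knockout DT40 cells stably expressing hTDP1, seeded 400/well; qHTS titration format.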
% is set by controls: 0 for no effect and ±100 for the full control effect; potency is the fitted concentration of half-maximal effect.

SMILES	activity change, negative = growth inhibition	Potency
CCCNC(=O)C1(C)CCN1C(=O)C1(c2ccccc2)CC1 (stereo not drawn)	0.157%	
COCc1cc(C)nc2sc(C(=O)NC3CCCCC3)c(N)c12	-21.3%	
Cc1cc(-c2n[nH]c(=S)n2/N=C/c2ccco2)n[nH]1	1.05%	
Cn1cc(CCC(=O)N2CCCC(C(=O)c3ccc(C(C)(C)C)cc3)C2)cn1 (stereo not drawn)		25.9 µM (active)
CCS(=O)(=O)N1Cc2ccccc2CC1C(=O)Nc1nc2ccc(F)cc2s1 (stereo not drawn)	-0.226%	
CO[C@H]1[C@H](NC(=O)C(C)C)c2ccccc2C12CCN(Cc1cnc(N(C)C)s1)CC2	1.26% [at 9.04 µM]	
COC(=O)c1ccc(S(=O)(=O)N2CCC(c3nc4ccccc4o3)CC2)cc1	-17.1%	
CCOC(=O)c1cc2c(=O)n3ccccc3nc2n(CC2CCCO2)c1=NC(=O)c1ccc(C(C)(C)C)cc1 (stereo not drawn)	-1.11%	
Cc1ccc2c(CC(=O)NCc3cccs3)coc2c1	-29.7%	
NC(=O)C1=C[C@H](c2csc3ccccc23)C[C@H](OCc2ccc(CO)cc2)O1		14.6 µM (active)
COc1ccccc1OCCCCCCN1CCN(C)CC1	-6.86%	
Cc1ccc(C(=O)NNC(=O)c2ccncc2)cc1S(=O)(=O)N1CCCCC1	-14.8%	
O=C(NCCOc1ccccc1Cl)C(=O)Nc1ccccc1		20.6 µM (active)
CCOc1cc(C(C(=O)NCC2CCCO2)N(C(=O)Cn2nnc3ccccc32)c2cccc(OC)c2)ccc1O (stereo not drawn)	16.8%	
CCOC(=O)C1CCN(C(=O)Cn2nc(C)c3c(C)n(-c4ccccc4)nc3c2=O)CC1	-18%	
O=C(COC(=O)c1ccccc1)c1ccc2c(c1)OCCO2	4.32%	
C/C(=N\OCC(=O)Nc1ccc(Br)cc1)c1cccs1	-4.26%	
Cc1cccc(NC(=O)Cc2ccc(Br)cc2)n1	-9.2%	
CCOC(=O)c1c(C)oc2ccc(N(C(=O)c3ccncc3)S(=O)(=O)c3ccc(CC)cc3)cc12		5.8 µM (active)
CC1CCCCN1S(=O)(=O)c1ccc(C(=O)Nc2nnc(-c3cccs3)o2)cc1 (stereo not drawn)		6.51 µM (active)
CC(=O)Nc1ccc(S(=O)(=O)N2CCCC2C(=O)O)cc1 (stereo not drawn)	6.9%	
Cc1cc(C(=O)CSc2nc(N)cc(=O)[nH]2)c(C)n1CCc1ccc(Cl)cc1		16.4 µM (active)
CC(C)Oc1ccc(/C=N/NC(=O)c2nnn(-c3nonc3N)c2CN(C)C2CCCCC2)cc1	-4.96%	
CN(CC(=O)NCCN1CCOCC1)S(=O)(=O)c1ccc(F)cc1	-5.45%	
CN(C)/C=C/C(=O)c1ccccc1F	-1.6%	
COC(=O)CSc1nnc(-c2cccnc2)o1	-12.7%	
CN(C(=O)CSc1nnc(-c2c[nH]c3ccccc23)o1)C1CCS(=O)(=O)C1 (stereo not drawn)	0.592%	
O=C(c1ccc(F)cc1)N1CCC(n2nnc3ccccc32)CC1	1.92%	

Source: PubChem BioAssay AID686979 (National Center for Advancing Translational Sciences (NCATS), 2013)
